The campaign covered roughly 310,000 compounds. About 14,000 (4.5%) showed an effect of 50% or more. The effect is printed as a negative number. The entries come from a sample that favours strong results as a whole.
Molecular target: human ether-à-go-go-related gene (hERG) potassium channel (human, UniProt Q12809)
Experiment: primary screen, population patch clamp on CHO cells stably expressing hERG; higher = less effect of the substance
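Further: peak tail current of the secondary pulse compared with the same well before compound.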

Chain of human ether-à-go-go-related gene (hERG) potassium channel (Q12809 whole entry, looked up): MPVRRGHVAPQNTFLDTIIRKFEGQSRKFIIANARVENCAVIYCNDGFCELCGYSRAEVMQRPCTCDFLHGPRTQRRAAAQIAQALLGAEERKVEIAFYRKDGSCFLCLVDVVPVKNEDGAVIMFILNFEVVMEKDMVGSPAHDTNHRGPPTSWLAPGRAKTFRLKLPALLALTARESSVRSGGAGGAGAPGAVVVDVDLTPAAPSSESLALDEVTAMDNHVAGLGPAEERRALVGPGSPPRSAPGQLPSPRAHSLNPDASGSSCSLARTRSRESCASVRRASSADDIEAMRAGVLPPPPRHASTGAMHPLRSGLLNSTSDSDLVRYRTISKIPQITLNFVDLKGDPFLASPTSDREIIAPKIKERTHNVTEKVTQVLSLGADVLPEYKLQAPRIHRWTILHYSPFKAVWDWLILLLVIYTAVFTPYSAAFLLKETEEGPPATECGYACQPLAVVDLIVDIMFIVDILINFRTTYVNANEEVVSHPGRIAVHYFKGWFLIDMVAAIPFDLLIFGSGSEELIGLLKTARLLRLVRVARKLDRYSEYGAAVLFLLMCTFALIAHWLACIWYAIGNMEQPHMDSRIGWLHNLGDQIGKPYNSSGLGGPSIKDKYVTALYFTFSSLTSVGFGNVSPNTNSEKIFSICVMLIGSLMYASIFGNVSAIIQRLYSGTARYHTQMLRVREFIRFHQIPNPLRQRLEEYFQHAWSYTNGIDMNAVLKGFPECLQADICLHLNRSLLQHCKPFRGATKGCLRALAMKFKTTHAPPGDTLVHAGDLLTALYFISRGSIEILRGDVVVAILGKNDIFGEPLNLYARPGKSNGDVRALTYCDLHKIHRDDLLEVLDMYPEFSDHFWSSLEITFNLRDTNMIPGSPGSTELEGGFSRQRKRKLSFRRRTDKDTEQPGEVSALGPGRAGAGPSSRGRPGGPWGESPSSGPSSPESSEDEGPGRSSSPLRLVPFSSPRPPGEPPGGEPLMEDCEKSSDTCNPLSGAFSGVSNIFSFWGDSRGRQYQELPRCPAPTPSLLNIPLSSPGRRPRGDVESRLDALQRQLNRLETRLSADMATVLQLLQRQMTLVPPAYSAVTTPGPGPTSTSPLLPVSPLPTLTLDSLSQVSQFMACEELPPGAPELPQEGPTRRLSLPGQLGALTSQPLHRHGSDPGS

Structure (SMILES) | hERG current change (%, negative = inhibition) at 10uM [%]
CC(=O)NC12CC3CC(C1)CC(C(=O)Nc1nccs1)(C3)C2 | 6.58
CCOC(=O)C1C(=O)OC2(CCOC(C)(C)C2)C1C(=O)OCC (centres unmarked) | 5.89
CCc1ccccc1NC(=S)N(CCCN1CCN(C)CC1)Cc1cccs1 | -46
Cc1ccc(S(=O)(=O)c2c(N)n(CCCN(C)C)c3nc4ccccc4nc23)cc1 | -59
Br.C=CCn1c(=N)n(CC(=O)c2ccc(OC)cc2)c2ccccc21 | -43.7
CCn1cc(/C=C(\NC(=O)c2ccccc2F)C(=O)NCCCn2ccnc2)c2ccccc21 | -69
CN(C)S(=O)(=O)c1ccc(C(=O)Nc2ccc3c(c2)CCC3)cc1 | -52
Brc1cccc(CNCCc2ccc3c(c2)OCO3)c1.O=C(O)C(=O)O | -24.9
O=C(COC(=O)C1(c2ccc(Cl)cc2)CCCC1)N1CCc2ccccc21 | -1.16
Cc1csc(NC(=O)C2C3C=CC(C3)C2C(=O)O)n1 (centres unmarked) | -6.11
CN(CCc1ccccc1)Cc1c[nH]c2ccccc12.O=C(O)C(=O)O | -56.7
CN1CCN(C(CNC(=O)c2ccc(Br)o2)c2ccc(F)cc2)CC1 (centres unmarked) | -17.5
Cc1ccc(CS(=O)Cc2ccc(C(=O)NC3CCCCCC3)o2)cc1 (centres unmarked) | 8.98
O=C(CSc1nnc(CNc2ccccc2)o1)N1CCN(C(=O)c2ccco2)CC1 | -17.3
COCCN(C(=O)CCC(=O)Nc1nccs1)C(C(=O)NC(C)(C)C)c1ccc(C)cc1 (centres unmarked) | 5.03
CC1(C)CC(=O)C2=C(C1)c1c(ccc3ccccc13)NC2c1ccco1 (centres unmarked) | 14.1
COc1ccc(CN2CCC(Oc3cc(C(=O)NC4CC4)ccc3OC)CC2)c(O)c1 | -77.3
Cc1cnc(C(=O)Oc2ccc(-c3ccccc3)cc2)cn1 | 16.8
Cc1c(C(=O)N2CCN(c3ccccn3)CC2)sc2ncnc(N3CCOCC3)c12 | -59
CCN1C[C@]2(C)CC[C@H](OC)[C@]34C2[C@H](OC(C)=O)[C@@]2(OCO[C@@]25C[C@H](OC)[C@H]2C[C@]3(O)C5[C@H]2OC)[C@@H]14 | 39.8

Structure (SMILES) | hERG current change (%, negative = inhibition) at 10uM [%]
COc1cc(C(=O)Nc2cccnc2)cc(OC)c1OC | 16.3
CCC(C)(C(=O)NC1CCCCC1)N(Cc1ccco1)C(=O)c1cnccn1 (centres unmarked) | -11.3
O=C(Nc1ccc(NC(=O)c2cccs2)c(Cl)c1)c1ccco1 | -39.4
CSCCC(NS(=O)(=O)c1ccc(C)cc1)C(=O)N1CCCC1 (centres unmarked) | 2
Cc1ccc2[nH]c3c(Cl)ncnc3c2c1 | 5.18
C/C(O)=C/c1nc2ccccc2[nH]c1=O | -5.26
O=[N+]([O-])c1ccccc1OCCCOc1cccc2cccnc12 | -15.3
CCOC(=O)/C(=C/C=C1\Sc2ccccc2N1CC)C(C)=O | 4.94
CC(CCN1CCC(n2nccc2NC(=O)c2ccccc2Cl)CC1)c1ccccc1 (centres unmarked) | -82.7
O=C(Nc1ccc(Cl)cc1F)c1cc(S(=O)(=O)N2CCCCC2)ccc1F | -0.146
COc1ccccc1OCCCCN1CCN(c2ccccc2OC)CC1.O=C(O)C(=O)O | -43.1
CCOC(=O)c1sc(NC(=O)CN2CCN(c3ccccc3)CC2)nc1C | -5.78
CC(OC(=O)COc1ccccc1Cc1ccccc1)C(=O)N(C)c1ccccc1 (centres unmarked) | -0.572
Cc1c(Cl)cnc(NC(=O)COC(=O)c2ccc3ncsc3c2)c1Cl | -2.49
COc1ccc(CNS(=O)(=O)c2ccc(-n3cnnn3)c(C)c2)cc1 | -15.3
Oc1ccccc1C(=S)N1CCN(C(=S)c2ccccc2O)CC1 | 18.4
Cc1cc(NC(=O)c2cc(-c3ccccc3Cl)nc3ccccc23)no1 | -0.229
Cc1nc(N2CCC(C(N)=O)CC2)c2nnn(Cc3ccccc3)c2n1 | 16.3
N#Cc1cc(-c2ccccc2)nc(N2CCNCC2)n1 | -11.3
COC(=O)CNC(=O)c1ccc(C)s1 | -0.614

Structure (SMILES) | hERG current change (%, negative = inhibition) at 10uM [%]
COCCNC(=O)c1ccc(CS(=O)(=O)c2c(Cl)cccc2Cl)o1 | 0.994
Cc1cc(C)n(-c2cc(N3CCN(S(=O)(=O)c4ccc(Cl)cc4)CC3)ccc2[N+](=O)[O-])n1 | -32.8
COc1ccc(CNCC(O)(c2ccccc2)c2ccccc2)cc1OC | -60
Cc1nn(-c2ccccc2)c(C)c1-c1cc(C(=O)N/N=C/c2cccnc2)[nH]n1 | -18.7
Cc1cccc(NC(=O)CSc2nc(COc3ccccc3)nc3ccccc23)c1C | 13.5
COc1cc(/C=N/NC(=O)c2cccc(NC(=O)c3ccccc3Cl)c2)ccc1O | -55.6
Cc1ccc2c(c1)C1CN(C)CCC1N2C(=S)Nc1ccc(OC(F)F)cc1 (centres unmarked) | -55.1
O=C(CSc1nnc(COc2cccc3ccccc23)o1)N1c2ccccc2CCc2ccccc21 | 7.68
CC1CN(C(=O)CCNC(=O)c2ccc(Br)cc2)CC(C)O1 (centres unmarked) | -4.12
Cc1ccc(Cn2nnc3c(=O)[nH]c(C4CCCN(S(=O)(=O)c5ccccc5F)C4)nc32)cc1 (centres unmarked) | 12.2
CCOc1ccc(NC(=O)CN(C)C(=O)c2c(-c3c(F)cccc3Cl)noc2C)cc1OCC | -3.83
O=C(Nc1ccccn1)N1CCOCC1 | 15.1
CCOCCCN(C)C1CCN(C(=O)c2oc3ccccc3c2NC(=O)c2cccc([N+](=O)[O-])c2)CC1 | -79.7
CC(CN(C)Cc1ccccc1)OC(=O)c1cccs1.Cl (centres unmarked) | -10.5
Cc1cc(-n2c(C)cc(C(=O)CSc3nncn3C(C)C)c2C)no1 | 9.21
C/C(=N/O)c1cc(C(C)(C)C)c(O)c(C(C)(C)C)c1 | 14.6
CCc1nc(Nc2ccccc2)c2oc3ccccc3c2n1.Cl | -5.28
CC(=O)c1cc(CN2CCC(C(=O)Nc3cccc(-c4cscn4)c3)CC2)cs1 | -30.5
CC(=NCCCn1ccnc1)c1c(O)n(C)c(=O)n(C)c1=O | -9.42
